Results filed as inconclusive are left out. Where a call stands in place of a potency, no number is given. The source made the active and inactive calls. Calls come from the whole dose curve; as a rule, active = well fitted cell-killing curve with a large enough effect in the repeat runs; inconclusive = weak or mixed curves, or effect the other way; inactive = flat fitted curve, though single readings scatter.
Potency is the fitted concentration of half-maximal effect.

A short description of this experiment: qHTS assay to identify small molecule antagonists of the constitutive androstane receptor (CAR) signaling pathway - cell viability counter screen (AID 1224837). Note: nearly all actives have a fitted effect of over 45% in size. The following applies: HepG2-CYP2B6-hCAR viability, CellTiter-Fluor, 23 h, co-treated with 50 nM CITCO; series mostly up to 92.4 µM. The source says:
National Center for Advancing Translational Sciences [NCATS]
NIH Chemical Genomics Center [NCGC]
U.S. Environmental Protection Agency [EPA]
National Institutes of Environmental Health Sciences [NIEHS]
National Toxicology Program [NTP]
U.S. Food and Drug Administration [FDA]
The constitutive androstane receptor (CAR) is a nuclear receptor which regulates multiple drug metabolizing enzymes (DMEs) and transporters. Activating CAR will generally increase the transcription and subsequent translation of CYP2B6 and CYP3A4. These two DMEs represent about 50% of the drug metabolizing potential in the body. When CAR is deactivated, the metabolizing potential in the body will decrease, subsequently increasing the toxicity in the body or lowering the therapeutic potential of a pro-drug. Recently, there have also been studies performed indicating CARs role in energy metabolism and cancer therapy. Therefore, inhibiting CARs activity could have a potential effect on diabetes and cancer. Identifying environmental toxins and compounds which modulate CAR, through the use of the Tox21 10K compound collection, will be an important step in determining the toxicity and potential therapeutic effects these factors will have on the human body. To differentiate true CAR antagonists from cytotoxic substances, the assay is multiplexed with a cell viability assay.
Tox21 Assay Protocol Summary:
A double-stable (hCAR and CYP2B6-2.2kb) transfected cell line, derived from human hepatoma (HepG2) cells, was utilized for the duration of the quantitative high-throughput screens. The HepG2-CYP2B6-hCAR cells were dispensed at 2500 cells/4 uL/well in 1536-well white solid bottom plates using a Multidrop Combi. After the assay plates were incubated at 37 C/5% CO2 for 4 hrs, 23 nL of compounds at 15 concentrations (from 5-48 columns) or positive control (from 1 to 4 columns) were transferred to the assay plates using a Pintool station. One uL of CITCO (final concentration = 50 nM) was added, using a Flying Reagent Dispenser, inside each well. After a 23 hr incubation period at 37 C/5% CO2, 1 uL of CellTiter-Fluor reagent was added into each well of the assay plates using a Flying Reagent Dispenser. The fluorescence intensity in the plates was then measured using a ViewLux plate reader.
For the molecule `S=c1nccc[nH]1`, the Potency result was “inactive”.

For `Nc1ccc(Oc2ccc(Cl)cc2)cc1`, the Potency result was “inactive”.

On to `Nc1nc2c(ncn2COCCO)c(=O)[nH]1`, for which the Potency result was “inactive”.

Regarding `COc1ccc(NC(=O)CC(C)=O)cc1`, the Potency entry was “inactive”.

With `Cc1ccc(C(C)C)cc2c(C)ccc1-2`, the Potency result is “inactive”.

As to `CCCC(=O)OCOC(=O)C1=C(C)NC(C)=C(C(=O)OC)C1c1cccc(Cl)c1Cl` (stereo not given), the Potency entry is “inactive”.

In the case of `CC[C@H](C)COC(=O)/C=C/c1ccc(N=Cc2ccc(OC)cc2)cc1`, the Potency entry is “inactive”.

`CN1CCN2c3ccccc3Cc3ccccc3C2C1` (stereo not given): the Potency result was “inactive”.

On to `CCCCCCCCCCC[C@@H](C[C@@H]1OC(=O)[C@H]1CCCCCC)OC(=O)[C@H](CC(C)C)NC=O`, for which the Potency result is “inactive”.

Turning to `C#Cc1ccc(-c2ccccc2F)cc1`, the Potency entry is “inactive”.

With `CC(=O)OCC=C(C)C`, the Potency result was “inactive”.

As to `CN(C)Cc1cc(C(C)(C)C)c(O)c(C(C)(C)C)c1`, the Potency result was “inactive”.

Consider `COC1=C(OC)C(=O)C(CCCCCCCCCCO)=C(C)C1=O`, for which the Potency entry is “inactive”.

On to `CCCCCCCC`, for which the Potency entry was “inactive”.

For the molecule `CC(C)Cn1cnc2c(N)nc3ccccc3c21`, the activity change, negative = cytotoxicity was -10.6% [at 19 µM] (inactive).

Regarding `CC(CO)Oc1ccccc1` (stereo not given), the Potency entry is “inactive”.

Consider `C=C(C)c1cccc(C(=C)C)c1`, for which the Potency entry was “inactive”.

As to `CNc1ccc([N+](=O)[O-])cc1`, the Potency is 48.7 µM (active).

Consider `Cc1ccc(-c2ccccc2)cc1`, for which the Potency entry was “inactive”.

`CN(C)CCN1CCN(c2cccc(Cl)c2)C1=O`: the Potency result was “inactive”.

For `CCO[Si](OCC)(OCC)OCC`, the Potency entry was “inactive”.

Turning to `Oc1ccccc1O`, the Potency entry is “inactive”.

With `COc1ccc2c(c1)c(CC(=O)OC/C=C(\C)CC/C=C(\C)CCC=C(C)C)c(C)n2C(=O)c1ccc(Cl)cc1`, the Potency result was “inactive”.

Turning to `CC(C)NC[C@@H](O)COc1ccc(CC(N)=O)cc1`, the Potency result was “inactive”.

For the molecule `Nc1cc(Cl)c(O)c(Cl)c1`, the Potency result is “inactive”.

On to `CCCCNS(=O)(=O)c1ccc(C)cc1`, for which the Potency entry is “inactive”.

With `C=C(CC)C(=O)c1ccc(OCC(=O)O)c(Cl)c1Cl`, the Potency entry is “inactive”.

As for `Cc1ccc(O)c(O)c1`, the Potency entry was “inactive”.

In the case of `CC[N+](CC)(CC)CCOc1ccc(/C=C/c2ccccc2)cc1`, the Potency entry was “inactive”.

Consider `Cc1c(F)c(N2CCNC(C)C2)cc2c1c(=O)c(C(=O)O)cn2C1CC1` (stereo not given), for which the Potency entry is “inactive”.

With `O=c1oc2cc(O)ccc2c2oc3cc(O)ccc3c12`, the Potency result is “inactive”.

Consider `Cc1c(C)c([N+](=O)[O-])c(C(C)(C)C)c([N+](=O)[O-])c1C`, for which the Potency entry was “inactive”.

As for `OCC(F)(F)F`, the Potency entry was “inactive”.

Regarding `CCC(CC)C(C)CCOC(C)=O` (stereo not given), the Potency result was “inactive”.

For the molecule `C=CC(=O)Nc1cc2c(Nc3ccc(F)c(Cl)c3)ncnc2cc1OCCCN1CCOCC1`, the Potency is 13.3 µM (active).

Take `CCC(=O)C(=O)CC`: the Potency entry was “inactive”.

As to `Cc1c2ccccc2c(C)c2c1ccc1ccccc12`, the Potency was 54.5 µM (active).

Regarding `C[C@@H](O)[C@H](N)C(=O)O`, the activity change, negative = cytotoxicity is 9.9% [at 19 µM] (inactive).

For the molecule `O=c1[nH]c(=O)n([C@H]2C[C@H](O)[C@@H](CO)O2)cc1F`, the Potency entry is “inactive”.

Consider `O=C(O)Cc1ccccc1Nc1c(Cl)cccc1Cl`, for which the Potency result is “inactive”.

(Values after PubChem BioAssay (Tox21).)
